Results reported in the supplement of paper PMC10849652.
The full data set covers some 7,900 targets. This sample favours those with a hit. About 0.6% of all pairs of compound and target were hits.

Assays:
Experiment in all cases: log2 fold change, soluble protein after heating vs DMSO (PISA); higher = thermal stabilisation; K562 cells, 10 uM, 30 min; active = over 0.2 and 3.5 SD of the protein, either way, in both replicates (recomputed)
[1] = compound: CN1CCN(c2nc(C3=C(c4c[nH]c5ccccc45)C(=O)NC3=O)c3ccccc3n2)CC1 [sotrastaurin]
Method in brief: (§1)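 K562 cells at 2×10^6 cells/mL were exposed to 10 μM compound for 30 min, then aliquots were heated for 3 min across 48°C-58°C, pooled, and extracted in PBS containing 0.5% NP-40 at 4°C. The supernatant after 21,000xg for 90 min was taken as soluble protein and measured by TMTpro 16plex LC-MS/MS with channel sums equalised. Thermal stability is reported relative to control samples, with values from duplicates. Fold changes are given on a log2 scale.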

[2] = compound: CNC(=O)C1=CC=CC=C1NC2=NC(=NC=C2Cl)NC3=C(C=C(C=C3)N4CCOCC4)OC
Method in brief: as §1

[3] = compound: CNC(=O)c1ccc(Nc2ncc(C(F)(F)F)c(NCc3nccnc3N(C)S(C)(=O)=O)n2)cc1 [defactinib]
Method in brief: as §1

[4] = compound: COC(=O)[C@H](CCSC)NC(=O)C1=C(C=C(C=C1)NC[C@H](CS)N)C2=CC=CC=C2
Method in brief: as §1

[5] = compound: CN1CCN(CCOc2cc(OC3CCOCC3)c3c(Nc4c(Cl)ccc5c4OCO5)ncnc3c2)CC1 [saracatinib]
Method in brief: as §1

[6] = compound: CNc1nc(-c2ccc3c(N)n[nH]c3c2)cc(N2C[C@@H](C(=O)NC3CCCCC3)CC[C@H]2C)n1
Method in brief: as §1

[7] = compound: CN1CCc2c(c3ccccc3n2Cc2ccc(C(=O)NO)cc2)C1 [Tubastatin A]
Method in brief: as §1

[8] = compound: CN1CC[C@H](c2c(O)cc(O)c3c(=O)cc(-c4ccccc4Cl)oc23)[C@H](O)C1 [alvocidib]
Method in brief: as §1

[9] = compound: CNCc1ccc(-c2[nH]c3cc(F)cc4c3c2CCNC4=O)cc1 [rucaparib]
Method in brief: as §1

[10] = compound: COC(=O)N[C@@H](C)CNc1nccc(-c2cn(C(C)C)nc2-c2cc(Cl)cc(NS(C)(=O)=O)c2F)n1 [encorafenib]
Method in brief: as §1

Measured: log2 fold change

AIF1 (UniProt P55008)
inactive: [1] 0.025 | [2] 0.15 | [3] 0.032 | [4] -0.046

ARFIP1 isoform 2 (UniProt P53367)
Sequence of UniProt P53367 (P53367 whole entry, looked up): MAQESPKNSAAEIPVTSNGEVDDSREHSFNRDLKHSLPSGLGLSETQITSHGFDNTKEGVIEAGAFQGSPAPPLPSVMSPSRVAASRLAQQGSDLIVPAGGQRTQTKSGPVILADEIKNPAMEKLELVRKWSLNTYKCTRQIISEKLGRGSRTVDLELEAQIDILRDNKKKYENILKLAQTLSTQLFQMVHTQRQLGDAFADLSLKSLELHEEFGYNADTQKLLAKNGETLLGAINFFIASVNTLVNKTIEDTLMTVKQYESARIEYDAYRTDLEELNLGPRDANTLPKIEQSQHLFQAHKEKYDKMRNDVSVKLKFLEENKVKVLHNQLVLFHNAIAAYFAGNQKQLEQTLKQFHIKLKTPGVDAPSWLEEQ
inactive: [5] 0.026 | [1] -0.041 | [2] -0.268 | [6] 0.279

BAP18 isoform 3 (UniProt Q8IXM2)
inactive: [7] 0.301 | [2] -0.129

APAF1 (UniProt O14727)
inactive: [5] -0.088 | [1] 0 | [8] -0.026 | [2] 0.109 | [3] 0.082 | [9] 0.103 | [6] 0.032 | [10] 0.158 | [4] 0.05

ADD2 isoform 9 (UniProt P35612)
inactive: [1] -0.122

ADPRH (UniProt P54922)
Sequence of UniProt P54922 (P54922 whole entry, looked up): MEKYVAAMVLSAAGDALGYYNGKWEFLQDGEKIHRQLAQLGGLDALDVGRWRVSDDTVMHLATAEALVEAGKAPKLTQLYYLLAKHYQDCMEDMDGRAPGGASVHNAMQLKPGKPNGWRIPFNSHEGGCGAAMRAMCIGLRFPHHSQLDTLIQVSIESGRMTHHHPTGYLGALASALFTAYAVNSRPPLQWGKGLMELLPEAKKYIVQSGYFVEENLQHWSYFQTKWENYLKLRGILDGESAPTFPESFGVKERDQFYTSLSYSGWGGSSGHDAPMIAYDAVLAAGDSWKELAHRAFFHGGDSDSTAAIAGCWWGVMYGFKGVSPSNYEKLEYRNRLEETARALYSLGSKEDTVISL
inactive: [1] -0.067 | [7] 0.213 | [2] -0.011 | [3] -0.076 | [4] 0.028

ACTR3B (UniProt Q9P1U1)
inactive: [7] -0.01 | [2] -0.004 | [3] 0.037 | [4] -0.01

ATXN3 isoform 1 (UniProt P54252)
Sequence of UniProt P54252 (P54252 whole entry, looked up): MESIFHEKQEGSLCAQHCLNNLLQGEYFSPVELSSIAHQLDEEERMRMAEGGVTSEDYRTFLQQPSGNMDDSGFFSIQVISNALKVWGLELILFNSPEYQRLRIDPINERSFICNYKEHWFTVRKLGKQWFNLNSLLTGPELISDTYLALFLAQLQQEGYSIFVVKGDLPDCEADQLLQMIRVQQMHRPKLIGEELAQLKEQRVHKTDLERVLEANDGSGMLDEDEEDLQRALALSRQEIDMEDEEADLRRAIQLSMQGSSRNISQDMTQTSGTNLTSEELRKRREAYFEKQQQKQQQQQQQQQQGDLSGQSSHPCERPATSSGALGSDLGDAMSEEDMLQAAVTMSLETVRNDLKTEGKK
inactive: [8] -0.109 | [7] 0.138 | [2] -0.03 | [3] -0.119 | [9] -0.015 | [10] 0.085 | [4] 0.018

AKNA (UniProt Q7Z591)
inactive: [1] -0.017 | [8] -0.066 | [2] -0.074

ATF1 (UniProt P18846)
inactive: [1] -0.098 | [8] 0.081 | [7] -0.068 | [2] -0.052 | [3] 0.045 | [9] -0.128 | [10] -0.07 | [4] 0.024

BSCL2 isoform 4 (UniProt Q96G97)
inactive: [5] -0.019 | [8] -0.164 | [7] 0.03 | [2] -0.025 | [3] -0.113 | [6] -0.122 | [4] -0.071

ASB6 (UniProt Q9NWX5)
inactive: [1] -0.029 | [2] -0.078 | [3] -0.033 | [9] 0.124 | [10] -0.094 | [4] 0.031

ARMC8 isoform 6 (UniProt Q8IUR7)
inactive: [2] -0.088 | [3] -0.114 | [4] 0.108

ACOX3 (UniProt O15254)
Sequence of UniProt O15254 (O15254 whole entry, looked up): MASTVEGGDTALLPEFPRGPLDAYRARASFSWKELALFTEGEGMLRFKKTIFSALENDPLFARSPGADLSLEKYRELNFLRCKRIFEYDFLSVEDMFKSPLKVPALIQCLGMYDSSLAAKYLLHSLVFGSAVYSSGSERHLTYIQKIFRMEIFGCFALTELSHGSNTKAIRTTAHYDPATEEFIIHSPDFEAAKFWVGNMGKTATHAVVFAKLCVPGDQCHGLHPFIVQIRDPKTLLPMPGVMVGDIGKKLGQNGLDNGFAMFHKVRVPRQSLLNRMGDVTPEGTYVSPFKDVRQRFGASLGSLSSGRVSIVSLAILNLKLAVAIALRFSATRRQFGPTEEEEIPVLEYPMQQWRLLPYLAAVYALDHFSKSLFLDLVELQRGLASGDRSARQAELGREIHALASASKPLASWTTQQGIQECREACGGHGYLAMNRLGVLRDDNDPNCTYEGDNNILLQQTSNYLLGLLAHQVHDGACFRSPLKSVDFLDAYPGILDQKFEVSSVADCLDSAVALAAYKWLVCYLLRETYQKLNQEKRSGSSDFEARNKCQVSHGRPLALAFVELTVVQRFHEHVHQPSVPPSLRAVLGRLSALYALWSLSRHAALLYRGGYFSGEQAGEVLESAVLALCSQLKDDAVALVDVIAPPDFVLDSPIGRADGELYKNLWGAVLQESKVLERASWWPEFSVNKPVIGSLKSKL
inactive: [1] -0.039 | [8] -0.097 | [2] -0.034 | [3] -0.063 | [9] -0.313 | [10] -0.036 | [4] 0.046
active: [7] -0.465

AP2S1 (UniProt M0QZ21)
inactive: [7] 0.335

ARHGAP25 isoform 4 (UniProt P42331)
inactive: [5] 0.249 | [8] -0.128 | [7] 0.079 | [2] -0.023 | [3] 0.02 | [9] 0.168 | [6] 0.131 | [10] 0.212 | [4] -0.212

ANGEL1 (UniProt Q9UNK9)
inactive: [7] 0.089 | [3] -0.076 | [4] 0.095

BAIAP2 isoform 4 (UniProt Q9UQB8)
inactive: [1] 0.147 | [8] -0.034 | [7] 0.288

BDH2 (UniProt Q9BUT1)
Sequence of UniProt Q9BUT1 (Q9BUT1 whole entry, looked up): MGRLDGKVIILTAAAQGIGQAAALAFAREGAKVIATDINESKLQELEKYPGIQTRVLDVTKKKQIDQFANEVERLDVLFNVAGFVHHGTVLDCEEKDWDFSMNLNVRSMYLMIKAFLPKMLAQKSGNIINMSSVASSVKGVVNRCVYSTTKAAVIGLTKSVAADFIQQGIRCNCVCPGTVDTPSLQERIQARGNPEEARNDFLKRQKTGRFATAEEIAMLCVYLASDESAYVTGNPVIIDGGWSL
inactive: [5] -0.088 | [1] 0 | [8] -0.177 | [2] -0.061 | [3] -0.021 | [6] 0.015 | [4] -0.039

BRAF, A0A2R8Y8E0
inactive: [7] -0.084 | [2] 0.143

AUH (UniProt Q13825)
Sequence of UniProt Q13825 (Q13825 whole entry, looked up): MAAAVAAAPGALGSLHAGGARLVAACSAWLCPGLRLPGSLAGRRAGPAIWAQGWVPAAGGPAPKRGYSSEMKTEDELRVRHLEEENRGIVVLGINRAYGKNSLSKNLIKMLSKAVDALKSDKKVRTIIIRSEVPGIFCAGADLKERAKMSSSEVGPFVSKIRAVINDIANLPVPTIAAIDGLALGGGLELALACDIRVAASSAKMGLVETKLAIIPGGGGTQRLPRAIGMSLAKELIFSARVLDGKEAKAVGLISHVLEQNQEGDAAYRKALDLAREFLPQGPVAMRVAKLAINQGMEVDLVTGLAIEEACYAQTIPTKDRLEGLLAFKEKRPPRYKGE
inactive: [5] 0.184 | [8] 0.016 | [7] 0.152 | [2] 0.003 | [3] -0.055 | [9] 0.065 | [6] -0.062 | [10] -0.005 | [4] 0.006

AMD1 (UniProt P17707)
Sequence of UniProt P17707 (P17707 whole entry, looked up): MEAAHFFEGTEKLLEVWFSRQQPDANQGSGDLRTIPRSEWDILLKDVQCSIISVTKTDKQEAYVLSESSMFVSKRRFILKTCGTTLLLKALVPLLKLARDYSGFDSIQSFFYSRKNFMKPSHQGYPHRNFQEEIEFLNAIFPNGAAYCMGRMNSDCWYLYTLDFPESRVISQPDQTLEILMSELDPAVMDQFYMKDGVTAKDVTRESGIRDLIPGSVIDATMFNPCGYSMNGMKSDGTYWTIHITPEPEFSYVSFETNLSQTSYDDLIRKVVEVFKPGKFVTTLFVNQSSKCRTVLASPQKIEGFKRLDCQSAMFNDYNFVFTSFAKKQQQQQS
inactive: [1] -0.017 | [7] 0.014 | [2] 0.02 | [3] 0.082 | [9] -0.08 | [10] 0.023 | [4] 0.042

ABHD11 (UniProt Q8NFV4)
inactive: [5] -0.022 | [8] -0.066 | [7] 0.096 | [2] 0.05 | [3] -0.114 | [9] 0.02 | [6] -0.102 | [10] 0.004 | [4] -0.095

ABCA4 (UniProt P78363)
inactive: [1] -0.249 | [8] 0.277 | [7] 0.246 | [2] -0.152 | [9] 0.006 | [10] 0.006

BRMS1 (UniProt Q9HCU9)
inactive: [5] -0.185 | [7] 0.001 | [9] -0.017 | [6] 0.007 | [10] 0.106

APOBEC3G (UniProt Q9HC16)
Sequence of UniProt Q9HC16 (Q9HC16 whole entry, looked up): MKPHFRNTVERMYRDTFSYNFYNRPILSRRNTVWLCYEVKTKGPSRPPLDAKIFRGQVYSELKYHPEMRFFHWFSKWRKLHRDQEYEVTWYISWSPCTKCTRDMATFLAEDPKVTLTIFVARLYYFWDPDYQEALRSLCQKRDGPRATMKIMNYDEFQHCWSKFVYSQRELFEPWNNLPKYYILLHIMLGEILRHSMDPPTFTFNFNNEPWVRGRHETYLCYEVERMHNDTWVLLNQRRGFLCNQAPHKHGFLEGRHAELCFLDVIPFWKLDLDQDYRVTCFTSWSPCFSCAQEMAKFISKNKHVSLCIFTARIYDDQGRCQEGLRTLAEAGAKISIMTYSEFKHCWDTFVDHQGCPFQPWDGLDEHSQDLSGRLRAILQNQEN
inactive: [5] 0.046 | [1] 0.023 | [7] -0.045 | [2] -0.093 | [3] -0.097 | [9] 0.152 | [6] -0.121 | [10] -0.263 | [4] 0.038

AZI2 (UniProt Q9H6S1)
inactive: [1] -0.046 | [7] -0.078 | [3] 0.018 | [9] -0.12 | [10] 0.012 | [4] -0.093
active: [2] 0.453

ALDH2 isoform 2 (UniProt P05091)
inactive: [1] 0.161 | [7] 0.005 | [3] 0.06 | [9] -0.255 | [10] 0.097 | [4] -0.003

AARSD1 (UniProt Q9BTE6)
Sequence of UniProt Q9BTE6 (Q9BTE6 whole entry, looked up): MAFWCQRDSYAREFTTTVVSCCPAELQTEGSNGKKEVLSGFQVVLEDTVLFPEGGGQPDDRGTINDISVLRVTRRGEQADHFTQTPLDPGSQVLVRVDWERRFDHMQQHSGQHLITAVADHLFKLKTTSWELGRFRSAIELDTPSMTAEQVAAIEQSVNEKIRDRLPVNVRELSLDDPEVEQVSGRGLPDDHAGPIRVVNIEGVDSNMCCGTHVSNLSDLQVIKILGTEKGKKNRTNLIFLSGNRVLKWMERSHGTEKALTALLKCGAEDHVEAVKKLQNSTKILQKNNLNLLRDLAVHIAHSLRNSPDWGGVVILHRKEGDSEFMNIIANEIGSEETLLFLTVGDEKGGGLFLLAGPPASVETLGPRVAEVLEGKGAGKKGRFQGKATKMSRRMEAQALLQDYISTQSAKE
inactive: [5] 0.008 | [8] -0.15 | [2] 0.08 | [9] 0.014 | [6] 0.165 | [10] -0.042

ACSL6 isoform 1 (UniProt Q9UKU0)
Sequence of UniProt Q9UKU0 (Q9UKU0 whole entry, looked up): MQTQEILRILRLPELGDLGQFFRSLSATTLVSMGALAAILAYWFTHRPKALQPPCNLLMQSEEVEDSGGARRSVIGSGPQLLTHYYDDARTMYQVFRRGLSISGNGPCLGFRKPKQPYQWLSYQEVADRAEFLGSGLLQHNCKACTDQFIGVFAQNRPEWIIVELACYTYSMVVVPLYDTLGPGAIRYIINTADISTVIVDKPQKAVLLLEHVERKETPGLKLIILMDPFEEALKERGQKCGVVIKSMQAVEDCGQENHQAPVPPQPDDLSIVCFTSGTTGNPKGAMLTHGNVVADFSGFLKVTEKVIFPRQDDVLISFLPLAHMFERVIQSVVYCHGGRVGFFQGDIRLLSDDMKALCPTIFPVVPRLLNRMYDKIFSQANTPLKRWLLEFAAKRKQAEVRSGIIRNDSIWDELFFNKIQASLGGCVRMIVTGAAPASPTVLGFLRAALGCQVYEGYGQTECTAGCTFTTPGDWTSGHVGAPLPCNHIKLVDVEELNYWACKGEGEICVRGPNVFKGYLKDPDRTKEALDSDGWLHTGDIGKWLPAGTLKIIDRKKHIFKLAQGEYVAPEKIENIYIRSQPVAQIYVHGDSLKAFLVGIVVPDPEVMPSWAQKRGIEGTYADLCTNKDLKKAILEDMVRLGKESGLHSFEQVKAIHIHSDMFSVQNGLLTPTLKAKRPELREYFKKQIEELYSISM
inactive: [5] -0.041 | [1] 0.177 | [7] -0.076 | [2] -0.048 | [3] 0.155 | [6] -0.007 | [4] 0.021

ATXN7L3 isoform 2 (UniProt Q14CW9)
Sequence of UniProt Q14CW9 (Q14CW9 whole entry, looked up): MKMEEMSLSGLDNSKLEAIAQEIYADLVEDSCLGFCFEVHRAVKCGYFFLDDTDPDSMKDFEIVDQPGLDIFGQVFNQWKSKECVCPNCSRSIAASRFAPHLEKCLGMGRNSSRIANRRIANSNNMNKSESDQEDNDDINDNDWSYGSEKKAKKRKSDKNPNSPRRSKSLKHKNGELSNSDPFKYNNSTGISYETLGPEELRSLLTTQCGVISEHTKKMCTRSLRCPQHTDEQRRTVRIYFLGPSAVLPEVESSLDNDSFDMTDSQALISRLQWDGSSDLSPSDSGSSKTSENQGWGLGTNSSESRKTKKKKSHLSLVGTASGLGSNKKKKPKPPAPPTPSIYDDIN
inactive: [1] 0.098 | [2] -0.038 | [10] 0
active: [9] 0.669

ACTBL2 (UniProt Q562R1)
Sequence of UniProt Q562R1 (Q562R1 whole entry, looked up): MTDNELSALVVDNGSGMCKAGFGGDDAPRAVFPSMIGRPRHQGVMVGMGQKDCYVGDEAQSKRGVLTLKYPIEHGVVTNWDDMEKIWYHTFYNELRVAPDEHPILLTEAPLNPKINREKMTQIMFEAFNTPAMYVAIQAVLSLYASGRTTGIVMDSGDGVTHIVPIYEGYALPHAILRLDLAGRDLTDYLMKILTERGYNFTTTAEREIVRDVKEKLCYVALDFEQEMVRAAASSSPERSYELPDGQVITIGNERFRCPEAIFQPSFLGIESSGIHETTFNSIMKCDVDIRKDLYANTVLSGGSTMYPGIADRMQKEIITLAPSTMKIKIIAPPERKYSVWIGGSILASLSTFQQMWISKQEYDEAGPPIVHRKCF
inactive: [5] -0.054 | [1] 0.179 | [2] 0.158 | [3] 0.432 | [9] -0.711 | [6] 0.035 | [10] 0.239 | [4] 0.15
